Compounds without any hit were thinned out: in the full panel of roughly 83,000, 20% have a hit.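 In brief: 96-well plates, 48 h treatment, single concentration, percent growth endpoint.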 Values without a mark were called inactive. Activity calls are given as the source filed them. How the source made its calls: active means growth percent below 10; inactive means the rest.
Columns and labels:
Experiment in all cases: NCI-60 one-dose screen, 48 h (100 = growth as untreated, 0 = no growth, -100 = all killed)
[1] = test system: SR leukemia; settings: 10 µM unless noted
[2] = test system: OVCAR-8 ovarian; settings: 10 µM unless noted
[3] = test system: OVCAR-5 ovarian; settings: 10 µM unless noted
[4] = test system: OVCAR-4 ovarian; settings: 10 µM unless noted
[5] = test system: SK-OV-3 ovarian; settings: 10 µM unless noted
[6] = test system: IGROV1 ovarian; settings: 10 µM unless noted
[7] = test system: OVCAR-3 ovarian; settings: 10 µM unless noted
[8] = test system: HS 578T breast; settings: 10 µM
[9] = test system: NCI/ADR-RES ovarian; settings: 10 µM unless noted
[10] = test system: T-47D breast; settings: 10 µM unless noted
[11] = test system: BT-549 breast; settings: 10 µM unless noted
[12] = test system: MDA-MB-435 melanoma; settings: 10 µM unless noted
[13] = test system: SW-620 colon; settings: 10 µM unless noted
[14] = test system: MCF7 breast; settings: 10 µM unless noted
[15] = test system: HCT-116 colon; settings: 10 µM unless noted
[16] = test system: KM12 colon; settings: 10 µM unless noted
[17] = test system: RPMI-8226 leukemia; settings: 10 µM unless noted
[18] = test system: HCC-2998 colon; settings: 10 µM

Nc1nc(N)c2cc(CNc3ccc(C(=O)NC(CC(=O)O)C(=O)O)cc3)ccc2n1 (stereo unspecified)
growth [1]: 13.8% | growth [2]: -13.2% (active) | growth [3]: 30.1% | growth [4]: 50.8% | growth [5]: 47.4% | growth [6]: 38.7% | growth [7]: 50.5% | growth [8]: -20.2% (active) | growth [9]: 17.3% | growth [10]: 62.3% | growth [11]: 57.7% | growth [12]: 37.8% | growth [13]: 25.2% | growth [14]: 17.3% | growth [15]: 22.4% | growth [16]: 33.8%

COc1ccc(F)c(F)c1C(=O)c1cnc(NC2CCN(S(C)(=O)=O)CC2)nc1N
growth [1]: 2.64% (active) | growth [17]: 0.261% (active) | growth [2]: 7.37% (active) | growth [3]: 12.6% | growth [5]: 11.9% | growth [6]: 10.2% | growth [7]: 13.1% | growth [9]: 1.6% (active) | growth [10]: -3.23% (active) | growth [11]: -11.8% (active) | growth [12]: -33.3% (active) | growth [13]: 0.808% (active) | growth [14]: 2.53% (active) | growth [15]: 4.77% (active) | growth [18]: -26.5% (active) | growth [16]: 4.84% (active)

COc1cc2nccc(Oc3ccc(NC(=O)Nc4cc(C)on4)c(Cl)c3)c2cc1OC
growth [1]: 4.19% (active) | growth [17]: 21% | growth [2]: 15.3% | growth [3]: 20.2% | growth [5]: -17.3% (active) | growth [6]: 0.0648% (active) | growth [7]: 35.1% | growth [9]: 10.2% | growth [10]: -1.14% (active) | growth [11]: 19.6% | growth [12]: 14.8% | growth [13]: 10.7% | growth [14]: 22.8% | growth [15]: -4.79% (active) | growth [18]: 56.6% | growth [16]: 11.4%

O=C(Nc1ccc(C2=NCCCN2)cc1)c1ccc(C(=O)Nc2ccc(C3=NCCCN3)cc2)nc1
growth [1]: 85.2% | growth [2]: 112% | growth [3]: 95.1% | growth [4]: 102% | growth [5]: 106% | growth [6]: 107% | growth [7]: 101% | growth [8]: -26.5% (active) | growth [9]: 102% | growth [10]: 97.3% | growth [11]: 106% | growth [12]: 117% | growth [13]: 104% | growth [14]: 98% | growth [15]: 93.2% | growth [16]: 112%

Cc1cc(Nc2ncnc3ccc(NC4=NC(C)(C)CO4)cc23)ccc1Oc1ccn2ncnc2c1
growth [1]: -14.4% (active) | growth [17]: 24.3% | growth [2]: 37.3% | growth [3]: 14.3% | growth [5]: 14.6% | growth [6]: -19.6% (active) | growth [7]: 46.8% | growth [9]: 63.3% | growth [10]: 32.3% | growth [11]: 42.4% | growth [12]: 43.9% | growth [13]: 18.2% | growth [14]: 21.4% | growth [15]: 16.1% | growth [18]: 18.9% | growth [16]: 21.3%

CN1CC[C@H](c2c(O)cc(O)c3c(=O)cc(-c4ccccc4Cl)oc23)[C@H](O)C1
growth [1]: -0.341% (active) | growth [17]: 6.39% (active) | growth [2]: 7.4% (active) | growth [3]: 8.36% (active) | growth [5]: 10.2% | growth [6]: 4.27% (active) | growth [7]: 17.4% | growth [9]: 2.07% (active) | growth [10]: 0.506% (active) | growth [11]: -8.28% (active) | growth [12]: -73.3% (active) | growth [13]: 0.889% (active) | growth [14]: 4.72% (active) | growth [15]: 4.7% (active) | growth [16]: 3.91% (active)

CC1CCC(n2cnc3c(Cl)ncnc32)O1 (stereo unspecified)
growth [1]: 104% | growth [2]: 91.4% | growth [3]: 93.9% | growth [4]: 104% | growth [5]: 98.6% | growth [6]: 61.7% | growth [7]: 97.1% | growth [8]: 88.1% | growth [9]: 101% | growth [10]: 91.1% | growth [11]: 89.6% | growth [12]: 99.6% | growth [13]: 106% | growth [14]: 90.1% | growth [15]: 89.3% | growth [18]: 103% | growth [16]: 106%

CC[C@H](CO)Nc1nc(NCc2ccccc2)c2ncn(C(C)C)c2n1
growth [1]: 7.1% (active) | growth [17]: 85.5% | growth [2]: 63.8% | growth [3]: 50.9% | growth [5]: 102% | growth [6]: 49% | growth [7]: 65.2% | growth [9]: 71.4% | growth [10]: 48.4% | growth [11]: 78.1% | growth [12]: 83.6% | growth [13]: 69.3% | growth [14]: 31.5% | growth [15]: 30.1% | growth [16]: 47.6%

CCCC(=O)OCC1OC(n2cnc3c(=S)nc(N)[nH]c32)C(OC(=O)CCC)C1OC(=O)CCC (stereo unspecified)
growth [1]: 6.99% (active) | growth [2]: 6.16% (active) | growth [3]: 38.4% | growth [4]: 20.6% | growth [5]: 5.91% (active) | growth [6]: 51% | growth [7]: 6.47% (active) | growth [8]: 29.9% | growth [9]: 40.2% | growth [10]: 33.4% | growth [11]: 34.2% | growth [12]: 36.3% | growth [13]: 52% | growth [14]: 17.8% | growth [15]: 24.7% | growth [16]: 41%

Cc1nc(NC(=O)N2CCC[C@H]2C(N)=O)sc1-c1ccnc(C(C)(C)C(F)(F)F)c1
growth [1]: 26.2% | growth [17]: 48.7% | growth [2]: 48.5% | growth [3]: 36.5% | growth [5]: -25.6% (active) | growth [6]: -23.5% (active) | growth [7]: 39.1% | growth [9]: 60.8% | growth [10]: -34.7% (active) | growth [11]: 50.2% | growth [12]: 49.3% | growth [13]: 41.7% | growth [14]: 13.9% | growth [15]: 26.4% | growth [18]: 48.6% | growth [16]: 57.6%

CCc1ccc(/C=C/c2ccc(O)c3ncccc23)[n+](C)c1
growth [1]: 7.25% (active) | growth [2]: -12.1% (active) | growth [3]: 40.9% | growth [5]: 76.7% | growth [6]: 33.4% | growth [7]: -11.4% (active) | growth [8]: 23.1% | growth [9]: 73.4% | growth [10]: 31.2% | growth [11]: 65.9% | growth [12]: 59.4% | growth [13]: 40.7% | growth [14]: 53.8% | growth [15]: 18.3% | growth [18]: 31.6% | growth [16]: 40.2%

COC(=O)c1[nH]cnc1/N=N/N(C)CCO
growth [1]: 75.4% | growth [2]: 109% | growth [3]: 92.9% | growth [4]: 105% | growth [5]: 98.3% | growth [6]: 109% | growth [7]: 99% | growth [8]: -26.7% (active) | growth [9]: 95.9% | growth [10]: 91.1% | growth [11]: 98.4% | growth [12]: 112% | growth [13]: 102% | growth [14]: 96% | growth [15]: 93.5% | growth [16]: 106%

O=C(Nc1ccc(C(=O)Nc2ccc(C3=NCCCN3)cc2)cc1)Nc1ccc(C2=NCCCN2)cc1
growth [1]: 44.5% | growth [2]: 57.4% | growth [3]: 93.2% | growth [4]: 65.5% | growth [5]: 97.8% | growth [6]: 99.7% | growth [7]: 103% | growth [8]: 91.3% | growth [9]: 86.5% | growth [10]: 45.2% | growth [11]: 76.1% | growth [12]: 103% | growth [13]: 101% | growth [14]: 70.8% | growth [15]: 63.9% | growth [18]: 101% | growth [16]: 88.9%

COCCN1CCN(Cc2ccc(-c3n[nH]c4c3C(=O)c3c(NC(=O)NN5CCOCC5)cccc3-4)cc2)CC1
growth [1]: -10.3% (active) | growth [17]: -37.4% (active) | growth [2]: -13.4% (active) | growth [3]: 9.54% (active) | growth [5]: -7.89% (active) | growth [6]: -10.9% (active) | growth [7]: 9.5% (active) | growth [9]: 5% (active) | growth [10]: 12.7% | growth [11]: -24.2% (active) | growth [12]: -46.4% (active) | growth [13]: -25% (active) | growth [14]: -33.2% (active) | growth [15]: -48.2% (active) | growth [16]: -66.3% (active)

COC(=O)[C@@H](C)CNS(=O)(=O)N(c1cc(C(F)(F)F)cc(C(F)(F)F)c1)C1CCN(Cc2ccc(F)cc2)CC1
growth [1]: 26.7% | growth [2]: 67.3% | growth [3]: 76.1% | growth [4]: 73.4% | growth [5]: 76.2% | growth [6]: 54.7% | growth [7]: 56.7% | growth [8]: 90.7% | growth [9]: 51% | growth [10]: 31.1% | growth [11]: 89.6% | growth [12]: 76.8% | growth [13]: 73.9% | growth [14]: 48.7% | growth [15]: 43.4% | growth [18]: -65.3% (active) | growth [16]: 51%

Oc1ccc(/C=N/Nc2nnc(N/N=C/c3ccc(O)cc3O)c3ccccc23)c(O)c1
growth [1]: -26.1% (active) | growth [2]: -60% (active) | growth [3]: 1.16% (active) | growth [4]: -9.22% (active) | growth [5]: -15.4% (active) | growth [6]: -2.51% (active) | growth [7]: -34.1% (active) | growth [8]: -76.8% (active) | growth [9]: -11.1% (active) | growth [10]: -53.2% (active) | growth [11]: -23.6% (active) | growth [12]: -6.07% (active) | growth [13]: -1.28% (active) | growth [14]: -57.2% (active) | growth [15]: -44.1% (active) | growth [16]: -73.2% (active)

From PubChem BioAssay (NCI)
